Sampled rows, rich in hits. Any-hit rate of the full collection: about 2.9%.
ADAM17 inh – ADAM17 inhibitors, primary screen, biochemical, QFRET; Disintegrin and metalloproteinase domain-containing protein 17 (Homo sapiens), P78536; recombinant ADAM17, EDANS/DABCYL FRET peptide cleavage; inhibition, % at 6.95 µM; 370,000 compounds, 0.83% hits; AID 720648, 2013;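 active = inhibition above the mean of compounds lying between control limits plus 3 SD, set per campaign, cut at about 8.5% in these data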;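 also: 0% = DMSO-only wells as the low control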
PLC-gamma1 inh – PLC-gamma1 enzyme inhibitors, primary screen, biochemical, fluorescence, purified enzyme; 370,000 compounds, 0.84% hits; inhibition, % at 12.2 µM; 1-phosphatidylinositol 4,5-bisphosphate phosphodiesterase gamma-1 (Homo sapiens), P19174; AID 720700, 2013; fluorogenic substrate; in the data active = inhibition above about 9.5%
PLC-beta3 inh – human PLC-beta3 inhibitors, primary screen, biochemical, fluorescence | AID 720704, 2013 | Purified PLC-beta3, fluorogenic substrate | 1-phosphatidylinositol 4,5-bisphosphate phosphodiesterase beta-3 (Homo sapiens), Q01970 | inhibition, % at 12.2 µM | 370,000 compounds, 0.18% hits; in the data active = inhibition above about 11%;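 also: 0% = median of compound wells on plate and 100% = full blocker control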
Target sequence (Q01970 whole entry, looked up): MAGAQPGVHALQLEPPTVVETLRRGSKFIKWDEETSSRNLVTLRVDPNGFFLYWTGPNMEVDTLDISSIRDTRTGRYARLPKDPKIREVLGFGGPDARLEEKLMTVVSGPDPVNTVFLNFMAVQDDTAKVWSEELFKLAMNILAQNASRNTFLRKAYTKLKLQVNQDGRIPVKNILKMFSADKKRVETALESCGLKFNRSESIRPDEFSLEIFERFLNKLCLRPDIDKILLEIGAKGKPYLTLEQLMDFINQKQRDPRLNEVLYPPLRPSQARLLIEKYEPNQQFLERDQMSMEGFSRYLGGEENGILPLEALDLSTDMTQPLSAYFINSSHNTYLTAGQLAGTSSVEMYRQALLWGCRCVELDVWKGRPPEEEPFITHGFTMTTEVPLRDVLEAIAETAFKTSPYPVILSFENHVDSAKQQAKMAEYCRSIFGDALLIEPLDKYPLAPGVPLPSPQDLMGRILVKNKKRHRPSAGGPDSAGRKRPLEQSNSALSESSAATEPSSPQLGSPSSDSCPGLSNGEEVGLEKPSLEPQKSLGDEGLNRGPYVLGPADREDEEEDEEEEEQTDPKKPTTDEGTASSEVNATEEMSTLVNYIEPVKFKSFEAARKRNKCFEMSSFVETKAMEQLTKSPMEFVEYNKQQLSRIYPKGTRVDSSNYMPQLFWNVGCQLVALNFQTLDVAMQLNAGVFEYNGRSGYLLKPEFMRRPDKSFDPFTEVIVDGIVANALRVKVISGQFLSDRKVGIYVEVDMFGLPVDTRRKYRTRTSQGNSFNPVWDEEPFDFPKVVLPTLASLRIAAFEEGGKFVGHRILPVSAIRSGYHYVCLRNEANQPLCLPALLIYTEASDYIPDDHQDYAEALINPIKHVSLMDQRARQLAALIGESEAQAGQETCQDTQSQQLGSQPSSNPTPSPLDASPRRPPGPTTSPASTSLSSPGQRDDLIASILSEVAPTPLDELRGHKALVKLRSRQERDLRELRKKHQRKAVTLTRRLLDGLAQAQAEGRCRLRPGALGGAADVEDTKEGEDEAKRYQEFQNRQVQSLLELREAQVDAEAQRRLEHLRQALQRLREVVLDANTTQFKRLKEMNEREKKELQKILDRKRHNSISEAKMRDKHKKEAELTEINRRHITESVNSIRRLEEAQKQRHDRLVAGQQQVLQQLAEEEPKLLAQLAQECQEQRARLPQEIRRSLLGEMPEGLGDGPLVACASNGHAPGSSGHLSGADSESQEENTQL
ADAM10 inh – human ADAM10 inhibitors, primary screen, biochemical, QFRET, HTS. recombinant ADAM10, EDANS/DABCYL FRET peptide cleavage, 3 h. AID 720582, 2013. inhibition, % at 7 µM. Disintegrin and metalloproteinase domain-containing protein 10 (Homo sapiens), O14672. 370,000 compounds, 0.62% hits;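 active = inhibition above a per-campaign cutoff equal to the mean of compounds falling between control-based bounds plus 3 SD, cut at about 20% in these data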;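 also: 0% = DMSO wells while the 100% control is not disclosed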
proKLK7 act – proKLK7 zymogen activators, primary screen, biochemical, fluorescence intensity | 370,000 compounds, 0.9% hits | Kallikrein-7 (Homo sapiens), P49862 | AID 652039, 2013 | activation, % at 7 µM | purified proKLK7, EDANS-DABCYL substrate fluorescence; 100% is mature enzyme control, 0% vehicle;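 active = activation above the mean of all tested compounds plus 3 SD, computed per campaign excluding outliers beyond control limits, cut at about 13% in these data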
proKLK7 act conf – proKLK7 zymogen activators, confirmation, biochemical, fluorescence intensity, triplicate; purified proKLK7, EDANS-DABCYL substrate fluorescence; scaled: vehicle 0, mature enzyme 100; shares compounds with proKLK7 act; activation, % at 7 µM; 3,200 compounds, 68% hits;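 active = activation, as change over the incubation, above the mean of all tested compounds plus 3 SD, cut at about 13% in these data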
EDANS interfere – EDANS-DABCYL substrate optical interference, artefact control for kallikrein-7 zymogen activator project, biochemical, fluorescence intensity, high throughput | no enzyme, 4 h; solvent 0%, active enzyme control 100% | shares compounds with proKLK7 act | activation, % at 7 µM | 3,200 compounds, 80% hits;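 active = activation above the all-compound mean plus 3 SD, ignoring values outside control-based bounds, cut at about 4.8% in these data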;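 also: value is the 4 h activation minus the activation read at time zero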
K7 EDANS ctr – EDANS fluorescence interference in dose response, no enzyme; shares compounds with proKLK7 act; EDANS-DABCYL peptide fluorescence interference; EC50, µM; 250 compounds, 20% hits;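 active = compounds that raise the fluorescence signal in this interference counterscreen, with EC50 at or below 10 µM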;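 also: intact quenched peptide substrate alone read at 355 nm excitation and 520 nm emission; signal is fluorescence gain from T0 to T4 after four hours at room temperature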
Starred values were filed as active, the others as inactive; i = inactive; nt = no result given.

SMILES	ADAM17 inh	PLC-gamma1 inh	PLC-beta3 inh	ADAM10 inh	proKLK7 act	proKLK7 act conf	EDANS interfere	others
O=C(Nc1cccc(C(F)(F)F)c1)c1cccnc1N1CCN(c2ccccc2)CC1	5	2	-1	10	0	nt	nt
CC(C)NC(=O)Cn1c(SCC(=O)N2CCCCCC2)nc2ccccc21	1	2	4	1	0	nt	nt
CCC(C)c1ccccc1NC(=O)CN(C)CCOc1ccc(Cl)cc1 (stereo not given)	2	1	-3	12	0	nt	nt
N=c1c(C(=O)NC2CCCC2)cc2c(=O)n3ccccc3nc2n1CCCN1CCOCC1	-355	-228	-318	i	26*	-24	-17
Cc1ccc2nc(NCCC(=O)O)nc(-c3ccccc3)c2c1	-19	-87	-119	-70	2	nt	nt
CSc1ccc(-c2cc(=O)c3ccccc3o2)cc1	i	i	i	i	66*	68*	76*
CCOC(=O)C1CCN(c2cc3c(cc2NC(=O)c2ccccc2Br)n(C)c(=O)n3C)CC1	-7	-55	-86	-14	3	nt	nt
NS(=O)(=O)c1ccc(N=Cc2c(O)n(-c3nccs3)c(=O)c3ccccc23)cc1	-80	-328	-462	-212	23*	18*	20*
Cc1ccc(NC(=O)N2CCCC2C(=O)NCc2cccs2)cc1 (stereo not given)	-42	3	8	10	0	nt	nt
O=C1c2ccccc2NC(c2ccccc2)N1CCCN1CCOCC1 (stereo not given)	-219	-289	-333	-479	15*	12	10*
Cc1cccc(-n2c(SCC(=O)N3CCCC3)nc3n[nH]c(C)c3c2=N)c1	-3	-7	-9	4	30*	70*	43*	K7 EDANS ctr=i
CCOC(=O)C1CCN(c2cc3c(cc2NC(=O)c2cc(OC)ccc2Br)n(C)c(=O)n3C)CC1	-19	i	i	-70	19*	25*	31*
Cc1cc(-c2ccccc2)c2ccc(NC(=O)C(C)(C)C)nc2n1	-69	-23	-36	-154	33*	1	1
CCCc1cc(=O)oc2c(CN3CCN(C)CC3)c(O)c(Cl)cc12	i	i	i	i	60*	71*	76*
O=C(N/N=C/c1cccnc1)c1cc(-c2ccc(Cl)cc2)nc2ccccc12	-5	1	-12	5	-1	nt	nt
CC(C)CN1C(=O)N2CCc3ccccc3C2CS1(=O)=O (stereo not given)	-7	1	2	-6	0	nt	nt
CC(=O)c1cc(C)ccc1OC(=O)c1ccncc1	-1	1	-3	0	0	nt	nt
COc1ccc(S(=O)(=O)NCCc2ccc(F)cc2)cc1	2	-2	0	0	0	nt	nt
OCc1ccc(-c2cccc3nccn23)cc1	-454	-274	-353	i	16*	15*	14*
COc1ccccc1N1C(=O)CC(N(O)c2ccccc2)C1=O (stereo not given)	1	6	1	9	117*	192*	195*
COc1ccc2nc(C)c3c(c2c1)OC(C)C3 (stereo not given)	-27	-7	-9	-75	3	nt	nt
CCC(=O)OCc1cc(=O)oc2ccc3ccccc3c12	i	i	i	i	22*	-7	-19
Cc1cc(=O)oc2c3c(cc(OCC(=O)NCCC(=O)O)c12)OC(C)(C)CC3	i	i	i	i	40*	64*	64*
COc1ccccc1-c1ccc(SCc2cccc(F)c2)nn1	1	-3	-6	12	0	nt	nt
CCCCN(C)C1=Nc2cccc3cccc1c23	-40	-385	i	-123	60*	12	12*
SMILES	ADAM17 inh	PLC-gamma1 inh	PLC-beta3 inh	ADAM10 inh	proKLK7 act	proKLK7 act conf	EDANS interfere	others
C=CCOc1ccc2c(OC)c3ccoc3nc2c1OC	-268	i	i	i	19*	-6	-17
O=C(O)c1cc2cccc(S(=O)(=O)N3CCOCC3)c2cc1O	-35	i	i	-90	14*	70*	72*
CC(C)CCN=Cc1c(O)n(-c2ccccc2)c(=O)c2ccccc12	-6	-3	-4	-16	1	nt	nt
O=C(Nc1ccc(Cl)c(Cl)c1)Nc1nnc(CSc2ccccc2)s1	5	2	8	5	0	nt	nt
CCC(C)NC(=O)c1cc2c(=O)n3ccccc3nc2s1 (stereo not given)	i	i	i	i	66*	61*	70*
CCCC(c1nnnn1C(C)(C)CC)N(Cc1ccco1)Cc1cc2ccc(OC)cc2[nH]c1=O (stereo not given)	-185	-392	-451	i	19*	-2	-1
S=C(NCCN1CCOCC1)Nc1ccc(Cl)cc1	-2	-1	1	-1	0	nt	nt
O=C(Nc1ccc2c(c1)OCO2)c1cc(-c2ccc(O)cc2)on1	-12	-37	-88	-25	20*	21*	14*	K7 EDANS ctr=i
O=C(NCc1nc2ccccc2[nH]1)C1=C[C@H](c2ccccc2)C[C@H](OCc2ccc(CO)cc2)O1	1	-9	-7	-1	0	nt	nt
CN(c1ccccc1)S(=O)(=O)c1cccc(NC(=O)C2=NN(c3ccccc3)C(=O)CC2)c1	-2	-5	-18	-5	53*	12	8.6*
COc1ccc(/C=C/C(O)=C2/C(=O)NC3(C)CC2c2ccccc2O3)c(OC)c1OC (stereo not given)	-1	-37	-48	-1	15*	15*	10*	K7 EDANS ctr=>70
Cc1ccc(Nc2nc(N)nc(CN3CCN(c4ccccc4)CC3)n2)cc1Cl	5	7	1	9	0	nt	nt
Cc1ccc(NC(=O)CN(C)C(=O)c2cccc(S(=O)(=O)NCc3ccco3)c2)cc1	-3	0	2	-7	0	nt	nt
